In PubChem BioAssay (NCATS):
Records with an inconclusive call do not appear. Calls of active or inactive are those of the source. Calls follow the shape of the dose curve; as a rule, active = well fitted curve in the direction sought with a large enough effect; inconclusive = small, poorly fitted or top-dose-only effect, or another doubt; inactive = no such curve, though single readings can be large; an effect the other way counts as inactive or inconclusive.

Experiments:
[1] = molecular target: Protein phosphatase 1D (Homo sapiens) (UniProt O15297); assay: RapidFire Mass Spectrometry qHTS Assay for Modulators of WT P53-Induced Phosphatase 1 (WIP1) (AID 1347424); also: series mostly up to about 63 µM
Procedure, shortened: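 RapidFire MS readout of dephosphorylated VEPPL-S-QETFS product, with 1 uM isotope-labelled peptide standard. Reaction: 10 nM WIP1, 2 uM phosphopeptide substrate, 5 min, room temperature, after 1 h compound preincubation; stopped with 0.5% formic acid.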

[2] = molecular target: Protein phosphatase 1D (Homo sapiens) (UniProt O15297); assay: Rhodamine-PBP qHTS Assay for Modulators of WT P53-Induced Phosphatase 1 (WIP1) (AID 1347425)
Procedure, shortened: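 Read-out: Rhodamine-PBP fluorescence (ex 525/em 598 nm) for released Pi, read each minute for 11 min after adding 10 uM VEPPL-pS-QETFS; signal taken as f1 minus pre-substrate f0. Enzyme 5 nM WIP1 with 1 hr room-temperature compound preincubation.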

[3] = Primary qHTS for inhibitors of La Crosse Virus (LACV) - induced cell death in SH-SY5Y cells (AID 1508616);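 also: top concentration of the series differs between compounds; higher means more rescue of cells from virus-induced death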
Procedure, shortened: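 Cytopathicity rescue screen: compounds pinned onto SH-SY5Y cells, which are then infected with LACV (MOI 0.01) and held 6 days at 37C. Percent activity is scaled between infected DMSO control and uninfected DMSO control.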

[4] = molecular target: Calcium and integrin-binding protein 1 (Homo sapiens) (UniProt Q99828); assay: Primary qHTS for Identification of Calcium Integrin Binding Protein 1 (CIB1) Competitor (AID 1508620);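 also: GST tagged CIB1 binding a fluorescein labelled alphaIIb integrin peptide tracer; top concentration of the series differs between compounds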
Procedure, shortened: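 Fluorescence polarization competition: GST-tagged CIB1 (1 uM final) preincubated with compound 15 min at room temperature, then FITC-labelled alphaIIb peptide (100 nM final) added. After 15 min at room temperature, polarization read at Ex 480/Em 540.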

Measured: Potency

Sequence of Protein phosphatase 1D (Homo sapiens) (O15297 whole entry, looked up): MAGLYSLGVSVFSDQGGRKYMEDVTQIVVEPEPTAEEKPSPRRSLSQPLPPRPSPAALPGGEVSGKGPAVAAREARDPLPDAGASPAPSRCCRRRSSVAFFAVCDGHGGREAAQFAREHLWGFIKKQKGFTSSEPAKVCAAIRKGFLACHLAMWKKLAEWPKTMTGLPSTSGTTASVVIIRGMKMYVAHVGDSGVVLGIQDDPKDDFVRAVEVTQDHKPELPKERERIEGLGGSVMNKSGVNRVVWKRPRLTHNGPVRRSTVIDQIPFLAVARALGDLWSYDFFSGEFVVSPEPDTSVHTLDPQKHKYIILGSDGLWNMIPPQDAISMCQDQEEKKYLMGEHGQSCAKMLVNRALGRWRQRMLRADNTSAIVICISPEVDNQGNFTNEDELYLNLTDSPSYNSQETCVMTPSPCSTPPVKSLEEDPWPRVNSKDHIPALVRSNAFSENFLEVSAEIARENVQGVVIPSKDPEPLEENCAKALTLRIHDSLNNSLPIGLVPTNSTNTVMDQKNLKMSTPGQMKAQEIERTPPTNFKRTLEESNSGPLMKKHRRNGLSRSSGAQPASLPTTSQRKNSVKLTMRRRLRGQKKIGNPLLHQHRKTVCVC
Sequence of Calcium and integrin-binding protein 1 (Homo sapiens) (Q99828 whole entry, looked up): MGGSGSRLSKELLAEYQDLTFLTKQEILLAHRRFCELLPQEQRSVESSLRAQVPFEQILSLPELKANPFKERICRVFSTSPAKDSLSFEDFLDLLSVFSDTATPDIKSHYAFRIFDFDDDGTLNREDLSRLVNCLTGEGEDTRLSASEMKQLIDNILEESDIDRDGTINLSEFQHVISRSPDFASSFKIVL

O=C1Nc2ccccc2C1(c1ccc(O)cc1)c1ccc(O)cc1
inactive: [1] | [2] | [3] | [4]

C=CCNc1nc(NCC=C)nc(N2CCN(C(c3ccc(F)cc3)c3ccc(F)cc3)CC2)n1
inactive: [1] | [2] | [3] | [4]

C[C@H]1C[C@@H]2[C@H]([C@@H](O)C[C@@]3(C)[C@H]2CC[C@]3(O)C(=O)CO)[C@@]2(C)C=CC(=O)C=C12
inactive: [1] | [2] | [3]

Oc1ccccc1
inactive: [1] | [2] | [3]

CCCCCN(CCCOC)C(=O)C(CCC(=O)O)NC(=O)c1ccc(Cl)c(Cl)c1 (configuration not stated)
inactive: [1] | [2] | [3] | [4]

CCN1CCN(c2cc(-c3ccc(F)cc3)c3c(n2)CCCCCC3)CC1
inactive: [1] | [2] | [3] | [4]

CC(C)C(=O)Nc1cccc(C(F)(F)F)c1
inactive: [1] | [2] | [3] | [4]

CC(=O)Nc1c(I)c(NC(C)=O)c(I)c(C(=O)O)c1I
inactive: [1] | [2] | [3] | [4]

CN(C)[C@@H]1C(=O)C(C(N)=O)=C(O)[C@@]2(O)C(=O)C3=C(O)c4c(O)cccc4C[C@H]3C[C@@H]12
inactive: [1] | [2] | [3] | [4]

CCOC(=O)c1ccc(NC(=O)CN2CCCCC2)cc1
inactive: [1] | [2] | [3] | [4]

CC(C)=CCNc1ncnc2c1ncn2[C@@H]1O[C@H](CO)[C@@H](O)[C@H]1O
inactive: [1] | [2] | [3] | [4]

CC(=O)N(c1onc(C)c1C)S(=O)(=O)c1ccc(N)cc1
inactive: [1] | [2] | [3]

COC(=O)/C=C\C(=O)OC
inactive: [1] | [2] | [3] | [4]

CC(C)Cc1ccc(C(C)C(=O)OCc2ccccn2)cc1 (configuration not stated)
inactive: [1] | [2] | [3] | [4]

CCOc1ccccc1OCC1CNCCO1 (configuration not stated)
inactive: [1] | [2] | [3] | [4]

O=C(COCCOCCOCC(=O)Nc1c(I)cc(I)c(C(=O)O)c1I)Nc1c(I)cc(I)c(C(=O)O)c1I
inactive: [1] | [2] | [3]

COc1ccc2c(c1)c(CC(=O)OC/C=C(\C)CC/C=C(\C)CCC=C(C)C)c(C)n2C(=O)c1ccc(Cl)cc1
inactive: [1] | [2] | [3] | [4]

CCOC(=O)N1CCC(n2c(=O)[nH]c3cc(Cl)ccc32)CC1
inactive: [1] | [2] | [3] | [4]

CC(C)=CCC/C(C)=C/CC/C(C)=C/C(=O)OCC(=O)[C@@]1(O)CC[C@H]2[C@@H]3CCC4=CC(=O)C=C[C@]4(C)[C@H]3[C@@H](O)C[C@@]21C
inactive: [1] | [2] | [3] | [4]
